Measurements reported in PubChem BioAssay (NCI).
This is part of a sample that, as a whole, favours compounds with a hit. Of some 83,000 tested, about 20% had one in any assay.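 Testing used 96-well plates and a 48-hour single-concentration exposure. Example: -40 means 40% of the starting cells died.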 The source made the active and inactive calls. Rule for the calls: active = growth percent below 10; inactive = the rest.

What was measured:
Assay in all cases: NCI-60 one-dose screen, 48 h (100 = growth as untreated, 0 = no growth, -100 = all killed)
Conditions in all cases: 10 µM unless noted
HCT-15 colon = system: HCT-15 colon
HT29 colon = system: HT29 colon
SNB-75 CNS = system: SNB-75 CNS
SNB-19 CNS = system: SNB-19 CNS
U251 CNS = system: U251 CNS
PC-3 prostate = system: PC-3 prostate
SK-MEL-5 melanoma = system: SK-MEL-5 melanoma
UACC-62 melanoma = system: UACC-62 melanoma
LOX IMVI melanoma = system: LOX IMVI melanoma
SK-MEL-28 melanoma = system: SK-MEL-28 melanoma

Measured: growth

COc1ccc(Oc2nc(Nc3ccc(N4CCOCC4)cc3)ncc2NC(=O)Nc2cc(OC)cc(OC)c2)cc1
active: HT29 colon -32.8% | U251 CNS -35.8% | SK-MEL-5 melanoma -32.8% | UACC-62 melanoma -8.63% | SK-MEL-28 melanoma 5.33%
inactive: HCT-15 colon 82.9% | SNB-75 CNS 53.3% | SNB-19 CNS 28.3% | PC-3 prostate 11.6% | LOX IMVI melanoma 24.1%

CCN(CC)CCCN1C(=O)c2c(c(C)c3c(oc4ccc(OC)cc43)c2C)C1=O
inactive: HCT-15 colon 94.9% | HT29 colon 90.9% | SNB-75 CNS 109% | SNB-19 CNS 94.4% | U251 CNS 96.4% | PC-3 prostate 97.4% | SK-MEL-5 melanoma 75.1% | UACC-62 melanoma 102% | LOX IMVI melanoma 96.9% | SK-MEL-28 melanoma 94.1%

CSc1nn2c(-c3ccc4ccccc4c3)ccnc2c1C#N
inactive: HCT-15 colon 15.4% | SNB-19 CNS 18.3% | PC-3 prostate 45.8% | SK-MEL-5 melanoma 10.1% | UACC-62 melanoma 18.8% | LOX IMVI melanoma 21.7% | SK-MEL-28 melanoma 38.9%
active: HT29 colon 2.83% | SNB-75 CNS -7.71% | U251 CNS 6.98%

COc1cccc(CNc2c3ccccc3nc3ccccc23)c1
inactive: HCT-15 colon 24.4% | HT29 colon 18.7% | SNB-75 CNS 56.9% | SNB-19 CNS 36% | U251 CNS 38.7% | PC-3 prostate 38.9% | SK-MEL-5 melanoma 57.6% | UACC-62 melanoma 63.5% | LOX IMVI melanoma 19.8% | SK-MEL-28 melanoma 81.2%

O=C1/C(=C/c2ccccc2F)CN(C(=O)C(Cl)Cl)C/C1=C\c1ccccc1F
active: HCT-15 colon -66.5% | HT29 colon 3.2% | SNB-75 CNS -18.4% | SNB-19 CNS -84.1% | U251 CNS -85.1% | PC-3 prostate -41.3% | SK-MEL-5 melanoma -77% | UACC-62 melanoma -59% | LOX IMVI melanoma -86.4% | SK-MEL-28 melanoma -58.9%

COc1ccc(-c2nc(/C=C3\C(=O)N(C)c4ccccc43)c3ccccn23)cc1
inactive: HCT-15 colon 90% | HT29 colon 96.8% | SNB-75 CNS 51.1% | SNB-19 CNS 78.7% | U251 CNS 75.1% | PC-3 prostate 86.9% | SK-MEL-5 melanoma 65.5% | UACC-62 melanoma 68.5% | LOX IMVI melanoma 65.2% | SK-MEL-28 melanoma 99.6%

COc1ccc2c(c1)c(-c1nc(-c3c[nH]c4ncccc34)cs1)cn2CCCN1CCOCC1
inactive: HCT-15 colon 13.7% | SNB-75 CNS 21.4% | SNB-19 CNS 54.4% | U251 CNS 16.3% | PC-3 prostate 18.2% | SK-MEL-5 melanoma 31.6% | UACC-62 melanoma 44.1% | LOX IMVI melanoma 17%
active: HT29 colon -12.9% | SK-MEL-28 melanoma -54.1%

CCOC(=O)C(Cc1ccc(OC)cc1)C(=O)OCC
inactive: HCT-15 colon 36.7% | HT29 colon 21.3% | SNB-75 CNS 30.1% | SNB-19 CNS 41.7% | U251 CNS 37.2% | PC-3 prostate 47.2% | SK-MEL-5 melanoma 53.1% | UACC-62 melanoma 33.4% | LOX IMVI melanoma 17% | SK-MEL-28 melanoma 51.5%

CNC(=O)c1cc(Oc2cccc3nc(NC(=O)Nc4cc(C(F)(F)F)ccc4Cl)ccc23)ccn1
inactive: HCT-15 colon 90% | HT29 colon 89.8% | SNB-75 CNS 68.9% | SNB-19 CNS 102% | U251 CNS 70.4% | PC-3 prostate 96.5% | SK-MEL-5 melanoma 80.2% | UACC-62 melanoma 96.3% | LOX IMVI melanoma 63.9% | SK-MEL-28 melanoma 92.4%

CCS/C(Nc1ccccc1)=C(\C#N)C(=O)Nc1ccc(OC)cc1
active: HT29 colon 6.46%
inactive: HCT-15 colon 16.9% | SNB-75 CNS 18.2% | SNB-19 CNS 23.1% | U251 CNS 16.6% | PC-3 prostate 47.9% | SK-MEL-5 melanoma 17.8% | UACC-62 melanoma 27.2% | LOX IMVI melanoma 36.6% | SK-MEL-28 melanoma 58.9%

O=P(O)(O)OCC1OC(n2cnc3c(NCc4ccco4)ncnc32)C(O)C1O (stereo not given)
active: HCT-15 colon 5.11% | SNB-75 CNS 8.93% | PC-3 prostate 9.01% | LOX IMVI melanoma -30.9%
inactive: HT29 colon 16.7% | SNB-19 CNS 31.9% | U251 CNS 38.3% | SK-MEL-5 melanoma 40.2% | UACC-62 melanoma 45.4% | SK-MEL-28 melanoma 87%

O=S(=O)(Nc1cc(Sc2cccc3cccnc23)c(O)c2ccccc12)c1ccccc1
active: HT29 colon -35.8% | U251 CNS 6.77% | SK-MEL-5 melanoma -25.2% | UACC-62 melanoma -40.1% | LOX IMVI melanoma -50.2% | SK-MEL-28 melanoma 0.27%
inactive: HCT-15 colon 12.2% | SNB-75 CNS 65.9% | SNB-19 CNS 43.4% | PC-3 prostate 20.9%

S=c1[nH]c(=S)c2c(-c3ccccc3)c(-c3ccccc3)oc2[nH]1
inactive: HCT-15 colon 99.1% | HT29 colon 102% | SNB-75 CNS 95.2% | SNB-19 CNS 96.2% | U251 CNS 95.9% | PC-3 prostate 103% | SK-MEL-5 melanoma 108% | UACC-62 melanoma 93.9% | LOX IMVI melanoma 96.5% | SK-MEL-28 melanoma 105%

CCN(CC)c1ccc(CNc2cc(C)nc3ccccc23)cc1
active: SK-MEL-5 melanoma 9.25%
inactive: HCT-15 colon 69.6% | HT29 colon 43.3% | SNB-75 CNS 75.2% | SNB-19 CNS 73.8% | U251 CNS 63.9% | PC-3 prostate 64% | UACC-62 melanoma 68.5% | LOX IMVI melanoma 65% | SK-MEL-28 melanoma 78.4%
